Screens from PubChem.
The list is not random: actives were taken first. Their share in the collection is about 1.9%.
HMGR II inh: inhibitors of E. faecalis class II HMGR, primary screen, biochemical, Enterococcus faecalis; inhibition, % at 10 µM; purified E. faecalis HMGR, NADPH absorbance 340 nm kinetic; HMG-CoA reductase (Enterococcus faecalis, mvaE); 190,000 tested, 0.41% active;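 active means inhibition above a set limit, the median over all tested compounds plus 3 SD, cut at about 9.5% in these data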;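 further: enzyme runs in reverse so mevalonate oxidation gives rising NADPH absorbance; 0% = complete reaction with DMSO and 100% = background rate lacking mevalonate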
14-3-3 Bad inh: inhibitors of 14-3-3 zeta/Bad binding, primary screen, biochemical, TR-FRET, bovine 14-3-3 zeta; AID 781, 2007; inhibition, % at 21.7 µM; TR-FRET 14-3-3zeta/Dy647-pBad peptide displacement, 1 h; 220,000 tested, 0.71% active;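 active means inhibition above about 70%, limit read from the data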;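 further: 0% = full 14-3-3 plus peptide FRET controls and 100% = background without 14-3-3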
Target sequence (P63103 whole entry, looked up): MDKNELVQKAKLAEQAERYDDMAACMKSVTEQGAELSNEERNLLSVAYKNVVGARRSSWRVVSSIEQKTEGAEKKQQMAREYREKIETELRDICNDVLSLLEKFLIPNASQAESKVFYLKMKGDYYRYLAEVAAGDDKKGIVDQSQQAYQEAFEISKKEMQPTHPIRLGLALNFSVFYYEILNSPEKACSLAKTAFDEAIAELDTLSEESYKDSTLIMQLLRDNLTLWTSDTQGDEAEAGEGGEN
p47phox inh: p47phox/p22phox peptide binding inhibitors, primary screen, biochemical, uHTS, NADPH oxidase regulatory subunit; inhibition, % at 24.7 µM; fluorescence polarization, 2 h; Neutrophil cytosol factor 1 (Homo sapiens), P14598; 220,000 tested, 0.53% active;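 active means inhibition above about 30%, limit read from the data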;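 further: 0% = p47phox with labelled peptide and 100% = labelled peptide alone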
Target sequence (P14598 whole entry, looked up): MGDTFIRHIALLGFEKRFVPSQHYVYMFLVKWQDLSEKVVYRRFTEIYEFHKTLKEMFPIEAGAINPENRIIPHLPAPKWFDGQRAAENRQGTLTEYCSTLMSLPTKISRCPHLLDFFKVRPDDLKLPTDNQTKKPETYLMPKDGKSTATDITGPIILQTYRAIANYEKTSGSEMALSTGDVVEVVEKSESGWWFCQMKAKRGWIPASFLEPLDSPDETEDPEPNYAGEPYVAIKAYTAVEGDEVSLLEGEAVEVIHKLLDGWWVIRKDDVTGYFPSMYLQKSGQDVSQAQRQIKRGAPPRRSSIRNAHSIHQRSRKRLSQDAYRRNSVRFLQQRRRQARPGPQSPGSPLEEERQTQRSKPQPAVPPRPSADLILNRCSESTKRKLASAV
dFosB act-1: activators of delta FosB homodimer, primary screen, biochemical, fluorescence polarization, TAMRA-CDK5 oligo, single point; activation, % at 25 µM; purified delta FosB; percent of positive-control signal above neutral wells; 340,000 tested, 0.99% active; Protein FosB (Mus musculus), P13346;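 active means mean activation above about 17%, with every replicate also reaching it, limit read from the data, passing the limit was not always enough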
dFosB act-2: activators of mouse delta FosB DNA binding, confirmation, biochemical, fluorescence polarization, TAMRA-CDK5 oligo, cherry-picked samples; shares compounds with dFosB act-1; purified delta FosB; normalised: neutral wells 0, positive control 100; activation, % at 24.9 µM; 2,400 tested, under 10 active; AID 588690, 2011;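 active means highest replicate activation at or above 34% and every replicate reaching that threshold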;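 further: higher polarization means more probe DNA bound by delta FosB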
* marks the source's active call; other numbers are inactive results; [ ] = dose if it differs, or a comment.

`Cc1cc(S(=O)(=O)NCC(c2ccc3c(c2)OCO3)N2CCOCC2)ccc1F` (stereo not drawn) gave dFosB act-1 -8.9.
For COc1cc(/C=C(\C#N)c2nc3ccccc3o2)ccc1O the results were 14-3-3 Bad inh 0.8, p47phox inh -73.7 and dFosB act-1 -7.8.
Screening O=C(Cn1nnc(-c2ccccc2Cl)n1)N/N=C/c1ccc2c(c1)OCO2 returned HMGR II inh -4.3, 14-3-3 Bad inh 0.6, p47phox inh 11.5, dFosB act-1 23.6* and dFosB act-2 -1.0.
`O=C1S/C(=C\C=C\c2ccco2)C(=O)N1c1ccc(O)cc1` gave HMGR II inh -4.9, 14-3-3 Bad inh 9.3, p47phox inh -7.1 and dFosB act-1 -11.1.
Screening O=C(CSc1nnc(-c2ccncc2)n1Cc1ccco1)Nc1ccccc1Cl returned HMGR II inh 0.8, 14-3-3 Bad inh 1.4, p47phox inh -20.1 and dFosB act-1 -3.6.
CC(C)c1ccc(/C=C/C(=O)CCC(=O)O)cc1 was read as HMGR II inh 3.1, 14-3-3 Bad inh -4.5, p47phox inh -3.0 and dFosB act-1 1.5.
`Cc1ccc(OC(=O)C23CC4CC(CC(C4)C2)C3)c(C)n1` gave HMGR II inh -1.6, 14-3-3 Bad inh 29.4, p47phox inh -6.6 and dFosB act-1 -5.3.
For O=C(NCC(=O)N(c1ccc2c(c1)OCO2)C(C(=O)NC1CCCC1)c1cccs1)c1ccco1 (stereo not drawn) the results were HMGR II inh -3.2, 14-3-3 Bad inh 17.3, p47phox inh -8.7, dFosB act-1 50.1* and dFosB act-2 2.2.
For CSc1ccccc1NC(=O)CN(C)C(=O)c1cccc(S(=O)(=O)N(C)C)c1 the results were HMGR II inh -9.6, 14-3-3 Bad inh -14.8, p47phox inh 2.1 and dFosB act-1 -4.9.
Screening CCN1/C(=C/c2ccc3cc(C)ccc3[n+]2CC)Sc2cc(C)c(C)cc21 returned HMGR II inh -6.4, 14-3-3 Bad inh -6.4, p47phox inh 14.0 and dFosB act-1 -66.8.
Cc1ccc(C)c(N=Nc2nc3ccccc3n2C)c1 was read as HMGR II inh -2.2, 14-3-3 Bad inh 3.5, p47phox inh -3.0 and dFosB act-1 -19.0.
CCNCC(=O)N1c2ccccc2CCc2ccc(NC(=O)OCC)cc21 was read as dFosB act-1 -1.2.
COc1ccccc1NNC(=O)C(O)(c1ccccc1)c1ccccc1 was read as 14-3-3 Bad inh -8.3, p47phox inh -10.6 and dFosB act-1 2.2.
For Cc1cccc(Nc2ncnc(N)n2)c1 the results were HMGR II inh 0.2, 14-3-3 Bad inh 2.6 and dFosB act-1 0.6.
Screening Cc1cc[n+]2n1CC(O)C2 (stereo not drawn) returned 14-3-3 Bad inh 4.0, p47phox inh 2.7 and dFosB act-1 0.6.
Screening O=C(Nc1ccccc1)c1nc[nH]c1C(=O)NCCNC(=O)c1[nH]cnc1C(=O)Nc1ccccc1 returned dFosB act-1 36.7* and dFosB act-2 4.8.
Screening Cc1ccc(NC(=O)CSc2nnc3c(n2)[nH]c2ccccc23)cc1 returned dFosB act-1 -2.5.
CN(C)CCN(C(=O)CN1C(=O)c2ccccc2C1=O)c1nc2cc3c(cc2s1)OCO3 was read as dFosB act-1 37.7* and dFosB act-2 4.4.
For COc1ccc(NC(=O)CC2C(=O)N(c3ccc(OC)cc3)C(=S)N2NC(=O)c2cccc(F)c2)cc1 (stereo not drawn) the results were HMGR II inh -0.8, 14-3-3 Bad inh 0.5, p47phox inh -15.5 and dFosB act-1 0.3.
`CC(=O)c1c(C)[nH]c(C(=O)NNC(=O)COc2ccc(Cl)cc2C)c1C` gave dFosB act-1 0.1.
Cc1ccc2nc(NC(=O)CNS(=O)(=O)c3ccc(Br)s3)sc2c1 was read as HMGR II inh -1.9, 14-3-3 Bad inh 4.2, p47phox inh -4.6, dFosB act-1 19.4* and dFosB act-2 -4.7.
CC(C)COc1ccc(C(=O)OCCN2CCCCC2)cc1 was read as dFosB act-1 -5.0.
Screening Cc1c(-c2cc(Br)ccc2O)nc2cc3c(cc2c1C)OCO3 returned dFosB act-1 24.4* and dFosB act-2 5.1.
For COc1cc2c(cc1OC)-c1cc(Nc3cccc(C)c3)nc(=O)n1CC2 the results were dFosB act-1 30.3* and dFosB act-2 1.0.
Cc1ccc(CNC(=O)CSc2nnc3c(n2)[nH]c2ccccc23)cc1 was read as dFosB act-1 28.2* and dFosB act-2 6.6.
`CCOc1cc(/C=N/NC(=O)Cn2nc([N+](=O)[O-])cc2C)ccc1OCc1ccc(F)cc1` gave HMGR II inh 1.1, 14-3-3 Bad inh 14.7, p47phox inh 5.6, dFosB act-1 35.3* and dFosB act-2 2.2.
`Cc1cccc(C)c1NC(=O)CSc1nc(C2CC2)nc2ccccc12` gave dFosB act-1 20.3* and dFosB act-2 5.4.
For O=[N+]([O-])c1ccc2[nH]cc(S(=O)(=O)N3CCN(c4cccc(Cl)c4)CC3)c2c1 the results were dFosB act-1 25.9* and dFosB act-2 4.4.
Screening CCCn1c(NCc2ccccc2NS(=O)(=O)c2ccc(C)cc2)nc2ccccc21 returned HMGR II inh 0.5, 14-3-3 Bad inh -8.4, p47phox inh -1.9 and dFosB act-1 0.6.
For CCN(CC)CCN(C(=O)CN1C(=O)c2ccccc2C1=O)c1nc2cc3c(cc2s1)OCO3 the results were dFosB act-1 7.2.
CCCCCCCC1(C)NC(=O)N(c2ccccc2)N1 (stereo not drawn) was read as HMGR II inh -4.1, 14-3-3 Bad inh -1.8, p47phox inh -36.1 and dFosB act-1 -9.4.
Screening O=C(CSc1nnc(NC(=O)C2CC2)s1)Nc1ccccc1 returned dFosB act-1 24.6* and dFosB act-2 1.5.
Screening CNC(=O)c1ccc(-c2ccc(Cl)c(Cl)c2)s1 returned HMGR II inh -7.3, 14-3-3 Bad inh 3.0, p47phox inh -7.3, dFosB act-1 21.3* and dFosB act-2 1.6.
`Cc1ccc(C)c(-n2nnnc2SCC(=O)c2ccc3c(c2)NC(=O)CO3)c1` gave HMGR II inh -1.6, 14-3-3 Bad inh 6.9, p47phox inh -25.9, dFosB act-1 67.9* and dFosB act-2 0.7.
CN(CC(=O)Nc1c(Cl)cccc1Cl)C(=O)CNC(=O)c1sc2ccccc2c1Cl was read as dFosB act-1 34.7* and dFosB act-2 -2.0.
COc1ccc2[nH]c3nc(SCc4nnc(-c5ccccc5)o4)nnc3c2c1 was read as HMGR II inh 0.3, 14-3-3 Bad inh 74.1*, p47phox inh -46.9, dFosB act-1 18.9* and dFosB act-2 1.6.
CC(=O)c1cn(CC(=O)Nc2ccc(C)cc2C)c2ccccc12 was read as HMGR II inh -11.2, 14-3-3 Bad inh -14.3, p47phox inh -11.6, dFosB act-1 27.9* and dFosB act-2 7.6.
